# According to PubChem BioAssay AID624351 (Southern Research Specialized Biocontainment Screening …, 2012):
# About 1,400 (58%) of roughly 2,400 compounds were called active. So high a share suggests a set chosen from earlier hits. This is one part of the list. Unmarked numbers belong to inactive results.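 The calls were made as follows: active = inhibition of 30% or more at any tested dose; inconclusive = primary hits over the limit that were never retested; inactive = the rest.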
# Experiment: ADP Hunter readout inhibition without MgcRacGAP – biochemical, coupled enzyme counter-screen, artefact control for MgcRacGAP inhibitor project, dose response (AID 624351);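 also: signal is the ADP detection kit reading of free GDP without any GAP enzyme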;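 as to inhibition: 0% = median positive control wells and 100% = median negative control wells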
# Details: fluorescence, no MgcRacGAP; series mostly up to 80 µM; inhibition: at the top concentration
Structure (SMILES),inhibition,IC50
O=C(O)c1cccc(-n2sc3ccccc3c2=O)c1,15.8%,–
Cc1ccc(S(=O)(=O)N2CCOCC2)cc1NC(=O)CNCc1cccnc1,19.8%,–
CN(C)c1ccc(NC(=O)COC(=O)c2ccc3c(c2)OCO3)cc1,–,67 µM (active)
COc1ccc(OC(=O)COc2ccc(C)cc2)cc1,28.1%,–
O=C(Cn1sc2ccccc2c1=O)Nc1ccc(F)cc1,6.79%,–
COc1cc(/C=N\NC(=O)CC(=O)NCCc2ccccc2)ccc1O,–,29.2 µM (active)
C#CCOCCOCCOCCNc1nc(N2CCN(C(=O)C([C@@H](C)O)n3cc([C@@H](N)CCCCN)nn3)CC2)nc(N2CCN(C(=O)[C@H](CCCN=C(N)N)n3cc(C(N)[C@@H](C)CC)nn3)CC2)n1 (stereo not given in full),1.38%,–
O=C(/C=C/Nc1ccc(Nc2ccccc2)cc1)c1cccs1,23.6%,–
C=CCc1cc(C)ccc1OCCCn1ccnc1,24.9%,–
N=C1/C(=C\c2ccc(Br)o2)C(=O)N=C2SC(CC(=O)N3CCCCC3)=NN12,3.12%,–
Nc1ccc2[nH]c(=S)sc2c1,26.9%,–
C=CCn1c(SCC(C)=O)nnc1-c1cc(-c2ccccc2)sc1N,–,50.1 µM (active)
COc1cc(/C=N/n2nnnc2N)ccc1O,–,18.4 µM (active)
Oc1ccc(/C=N/Nc2ccc(C(F)(F)F)cn2)cc1,–,29.7 µM (active)
Cc1ccc(/C=N/Nc2ccc(C(=O)O)cc2)s1,–,79.7 µM (active)
COc1ccc(CN2CCN(Cc3ccccc3F)CC2)c(OC)c1,27.5%,–
CN(C)S(=O)(=O)c1cc(NC(=O)CNCCN2CCOCC2)ccc1Cl,12.1%,–
COc1ccc(CN(C)CCc2ccccn2)c(OC)c1OC,18.1%,–
Cc1ccc(NC(=O)CN(C)C2CCCCC2)cc1Br,11.6%,–
Cc1cc(C)c(C)c(S(=O)(=O)Nc2ccc(O)cc2)c1C,–,48.5 µM (active)
Cc1nc2ccccc2n2c(O)c(CC(=O)O)cc12,–,33 µM (active)
O=C(CNC(=O)c1ccccc1Br)N/N=C/c1ccc(O)cc1,–,54.3 µM (active)
CNC(=S)Nc1ccc(Nc2ccccc2)cc1,–,71.8 µM (active)
O=C(Nc1ccc(C2=NCCN2)cc1)c1ccc(C(=O)Nc2ccc(C3=NCCN3)cc2)c(Cl)c1,6.39%,–
COc1cc(/C=N/NC(=S)Nc2cccc(S(=O)(=O)N(C)C)c2)ccc1O,–,27.7 µM (active)
CCOc1cc(/C=N/NC(=O)C(=O)NCc2cccnc2)ccc1O,–,51.2 µM (active)
COc1ccc(NC2CCCN(C(=O)CCN3CCCO3)C2)cc1 (stereo not given),27.3%,–

Structure (SMILES),inhibition,IC50
CCC(CC)NCc1ccc2c(c1)c1ccccc1n2CC,16%,–
COc1ccc(Cn2nnnc2C(c2cccnc2)N2CCN(c3ccc(O)cc3)CC2)cc1 (stereo not given),–,50.3 µM (active)
COc1ccc(-c2ncc3ccccn23)cc1OC,-12.6%,–
O=C1C(Cl)=C(NCCc2ccccc2)C(=O)c2ccccc21,6.08%,–
COc1cccc(OC)c1OCCCCN1CCCC1,17.8%,–
CN(C)c1ccc(NS(=O)(=O)c2cc(Cl)ccc2Cl)cc1,–,50 µM (active)
N=C1/C(=C/c2ccc(Br)o2)C(=O)N=C2SC(CC(=O)N3CCCC3)=NN12,0.87%,–
C[n+]1c(-c2ccc(C=NNC(=O)c3ccc(C(=O)NN=Cc4ccc(-c5cn6ccccc6[n+]5C)cc4)cc3)cc2)cn2ccccc21,-3.25%,–
CC(=O)Oc1ccc([N+](=O)[O-])cc1N1C(=O)c2ccccc2C1=O,9.3%,–
COc1cc(/C=C2\SC(=S)N(Nc3ccccc3)C2=O)ccc1O,–,75.4 µM (active)
N=C(N)c1ccc(N=Nc2c(O)ccc3c2[nH]c2ccccc23)cc1,–,18 µM (active)
Cc1c(Cl)cccc1NC(=S)Nc1ccc2[nH]c(=O)[nH]c2c1,26.1%,–
O=c1cc(-c2ccc(O)c(O)c2)oc2cc(O)c([C@@H]3O[C@H](CO)[C@@H](O)[C@H](O)[C@H]3O)c(O)c12,–,59 µM (active)
CCOc1c(Cl)cc(CNc2ccc(N3CCCC3)cc2)cc1OC,-9.27% [at 5 µM],–
O=C(Nc1ccccc1Cl)Oc1ccc(-c2ccccc2)cc1,–,14.1 µM (active)
Nn1c(=S)[nH]c2sc3c(c2c1=O)CCCC3,–,67.3 µM (active)
CCOC(=O)c1[nH]c2ccccc2c1NC(=S)Nc1ccccc1C,–,45.3 µM (active)
CCN(CC)c1ccc(NC(=O)Nc2ccccc2)cc1,–,53.3 µM (active)
O=C(CNC1CC1)Nc1cc(C(F)(F)F)ccc1Cl,17.2%,–
CCOc1ccccc1NC(=O)C(NCCN(C)C)c1ccccc1 (stereo not given),21.6%,–
COc1ccc(NC(=O)Nc2ccc(N(C)C)cc2)cc1,–,21.9 µM (active)
Cc1ccc(S(=O)(=O)/N=S(/c2ccccc2)C(C)C)cc1 (stereo not given),6.9%,–
COc1cc(/C=N/NC(=O)CNc2n[nH]c(=O)[nH]c2=O)ccc1O,–,39.7 µM (active)
Cn1c(=O)[nH]c(N)c(Br)c1=O,4.71%,–
CN(C)/C=C1\NC(=S)N(c2ccccc2)C1=O,–,71.9 µM (active)
CCOc1cc(/C=N/Nc2ncnc(Cl)c2N)ccc1O,–,30.7 µM (active)
COc1cc(C=C2CN(C)C(=O)C2=O)ccc1O,–,25 µM (active)

Structure (SMILES),inhibition,IC50
CC(C)C1=Nc2cccc3cccc(c23)N1,–,26.5 µM (active)
COc1cc(/C=N/NC(=O)CC2C(=O)NN=C2C)ccc1O (stereo not given),–,59.1 µM (active)
COc1ccc(CN2CCN(CCCCOc3ccc(Cl)cc3)CC2)c(OC)c1OC,27.7%,–
COc1cccc(CN2CCN(Cc3cc(OC)c(OC)cc3[N+](=O)[O-])CC2)c1,28.8%,–
Oc1ccccc1C=NC1=NN(c2cccc(C(F)(F)F)c2)CC1,–,16.9 µM (active)
CCOc1ccc(OCCOCCN2CCCC2)cc1,18.7%,–
CSc1ccc(CN2CCC(N3CC(C)OC(C)C3)CC2)cc1 (stereo not given),24.7%,–
O=C(CC(=O)Nc1ccc(Cl)c(Cl)c1)N/N=C/c1ccc(O)cc1,–,66.8 µM (active)
CCN1CCN(CCCCOc2ccccc2F)CC1,22.8%,–
Oc1cc(Br)ccc1C=Nc1ccc(N2CCCCC2)cc1,–,4.33 µM (active)
Cc1sc2ncnc(N/N=C/c3ccc(O)cc3)c2c1C,–,48.3 µM (active)
COc1cccc(-c2cc(C(=O)N3CCN(c4ccc(F)cc4)CC3)no2)c1,2.83%,–
COc1cc(/C=N/NC(=O)C(C)Nc2n[nH]c(=O)[nH]c2=O)ccc1O (stereo not given),–,69.5 µM (active)
CC(/C=C/c1ccc(O)cc1)=N/O,–,11.8 µM (active)
COc1cc(Br)c(CNc2cc(C)ccc2C)cc1OC,22.4%,–
Cn1cccc1/C=N/N1CCN(c2ccccn2)CC1,–,31.9 µM (active)
CS(=O)(=O)Cc1nc2ccccc2oc1=O,–,74.1 µM (active)
O=C1C=CC(=O)N1c1ccc(Nc2ccccc2)cc1,–,34 µM (active)
CC1OC(CC(=O)O)CC2=C1C(=O)c1c(O)cccc1C2=O (stereo not given),-0.48%,–
O=C(/C=C/c1ccc(O)c(O)c1)OC(Cc1ccc(O)c(O)c1)C(=O)O (stereo not given),–,44.1 µM (active)
Cc1cc(-c2ccccc2)nc2c(Br)c(=O)[nH]n12,3.62%,–
CCN1C(=O)/C(=C2/C=Cc3cc(C)ccc3N2CC)N(C)C1=S,–,50.7 µM (active)
CCN(CC)CC(=O)NN(Cc1ccccc1)c1ccccc1,18.2%,–
Brc1csc(C=Nc2ccc3c(c2)OCCOCCOCCOCCO3)c1,–,70.1 µM (active)
Oc1cc(O)cc(-c2cc3ccc(O)cc3o2)c1,–,25 µM (active)
CCOC(=O)c1[nH]c2ccccc2c1NC(=S)Nc1cccc(C)c1C,–,46 µM (active)
C=CCc1cc(Cl)ccc1OCCNCCN1CCOCC1,22.5%,–

Structure (SMILES),inhibition,IC50
Cc1ccc(C2=NN=C(NC(=O)CSc3nncn3C)SC2)cc1,8.11%,–
C=CCOc1ccc(C=NNc2ccc(S(=O)(=O)Nc3ccccc3C(=O)O)cc2[N+](=O)[O-])cc1OC,4.51%,–
COc1cc(/C=N/NC(=O)CNC(=O)c2ccco2)ccc1O,–,36.8 µM (active)
COc1cccc(NC2=C(C#N)C(=O)NC(c3cccc(OC)c3O)S2)c1 (stereo not given),4.84%,–
COc1cc(/C=C2\SC(=S)N(NC(=O)c3ccncc3)C2=O)ccc1O,–,44.1 µM (active)
COc1cc(/C(C)=N\NC(=O)CSc2nc3ccccc3n2C)ccc1O,–,39.3 µM (active)
COc1cccc(OC)c1NC(=O)CN1CCN(C)CC1,25.3%,–
O=C(c1ccc(F)cc1)N1CCN(C2CCCCC2)CC1,19.5%,–
O=C1NC(=S)S/C1=C1\Sc2ccccc2N1CCCS(=O)(=O)O,23.1%,–
COc1cc(CNc2ccc(N3CCOCC3)cc2)cc(Br)c1OC,–,12.5 µM (active)
O=C(CN1CCN(Cc2ccccc2)CC1)Nc1ccc(F)c(F)c1,24.2%,–
COc1ccc(OCCOCCN2CCN(C)CC2)cc1,25.9%,–
CC(=O)Nc1ccc(OC(=O)c2ccc(Br)c([N+](=O)[O-])c2)cc1,9.25%,–
CCOC(=O)c1[nH]c2cc(OC)c(OC)cc2c1N,–,31.3 µM (active)
COc1cc(/C=C2\SC(=Nc3ccc(Cl)c(C(=O)O)c3)NC2=O)c(Br)c(Br)c1O,–,37.5 µM (active)
N#CC1=C(N)NC(=S)C(C(N)=O)C1c1ccc([N+](=O)[O-])cc1 (stereo not given),-6.08%,–
N#CC1=C(S)N(c2ccc(F)cc2)C2(CCCCC2)NC1=O,0.96%,–
CN(C)C(=S)N=c1ssc(=S)n1Cc1ccco1,6.25%,–
Nc1ccccc1Sc1ccc(C(=O)c2ccccc2C(=O)O)cc1[N+](=O)[O-],4.22%,–
CCCCN(CC)CCNC(=O)CCC(=O)Nc1ccc2nc(N3CCN(C)CC3)cc(C)c2c1,18.5%,–
O=C(N/N=C/c1ccc(O)cc1)c1cccc(C(F)(F)F)c1,–,69.2 µM (active)
Nc1c(Cl)ncnc1N/N=C/c1ccc(O)cc1,–,15.1 µM (active)
Oc1ccc(-c2cn3c(n2)SCC3)cc1,–,19.5 µM (active)
Cc1[nH]n(-c2cccc(Cl)c2)c(=O)c1-c1ccc(Cl)cc1,–,77.2 µM (active)
